Assay results taken from the OligoGym collection.

What follows are sequences tested against CYB5RL (assay: pooled miR-30 sensor sort-seq; sequence = guide strand). Details: shRNA.

Compared with TTTAATTAGGTCCTGGCCCAGG, TAGAGCAAACCGGACACGGTAG is lower in sensor-assay potency score (higher = more potent): -0.401 for the first, -0.685 for the second.

First: TAGGTGTCCTTAGTGAGCCTGT
Second: TTTCTCTTGGTAACTCCAGGGA
The sensor-assay potency score (higher = more potent) of the first is higher: 0.0964 for the first, -0.389 for the second.

Compared with TCTAAGTCATCTACTATCCCTC, TTCTCTTGGTAACTCCAGGGAA is lower in sensor-assay potency score (higher = more potent): 0.024 for the first, -0.56 for the second.

Compared with TAGAGGTCAAACACACAGGGTG, TTAATTAACACTTCAAAGTATC is lower in sensor-assay potency score (higher = more potent): -0.0487 for the first, -1.17 for the second.

First: TTTATAGAAGAAATCTCCGAAA
Second: TTAACACTTCAAAGTATCCTTC
The sensor-assay potency score (higher = more potent) of the first is lower: -0.391 for the first, 0.251 for the second.

First: TTCCTCAGTGTCGTCGTCCTCT
Second: TAGCACTTAATTAACACTTCAA
The sensor-assay potency score (higher = more potent) of the first is lower: -0.09 for the first, 0.518 for the second.

These sequences were tested against CYBRD1 in the same assay as above. Details: shRNA.

First: TTAAACTCTAGTGCGCTCCCAT
Second: TATATTGTTAACATTGTGGTTC
The sensor-assay potency score (higher = more potent) of the first is lower: -0.237 for the first, 0.299 for the second.

Going from TAGAGCTAGTTTTGAAACGTGA to TTAACTCTGAATCTGATTTGTC, the sensor-assay potency score (higher = more potent) falls from 0.234 to -0.16.

Going from TTTAACTCTGAATCTGATTTGT to TATCAGTCCAACCCAGCTGTGC, the sensor-assay potency score (higher = more potent) falls from -0.198 to -0.838.

Going from TTTTCCTTGCTGCTACTTCATT to TTCATCAGGAGCTTGCTGCATT, the sensor-assay potency score (higher = more potent) rises from -1.57 to 0.213.

First: TTTATATTAATCACATCCTTTC
Second: TACTTCATTGTTTAACTCTGAA
The sensor-assay potency score (higher = more potent) of the first is lower: -0.692 for the first, -0.114 for the second.

With TTATTTCAAGAAACCATCCTTT the sensor-assay potency score (higher = more potent) was 0.251.
